Source: PubChem BioAssay
TRAIL sens C8: viability loss with TRAIL in NB7+C8 cells, primary screen, TRAIL sensitizer project, cell-based, ATPlite luminescence. hit rate 1% among 360,000. AID 624354, 2012. inhibition (viability loss, TRAIL sensitization), % at 10 µM;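 active = compounds causing at least 50% loss of cell viability in the single-dose screen, relative to plate controls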
KKLEB tox: cytotoxicity in KKLEB CF airway cells, primary screen, cytotoxicity control for CF NF-kB inhibitor project, cell-based, uHTS, fluorescence assay plates. KKLEB CF airway cells viability, ATPlite luminescence, overnight; stronger effect = lower value; cells stimulated with P. aeruginosa culture filtrate. activity change (cytotoxicity), % at 5 µM. hit rate 0.36% among 360,000. AID 602141, 2011;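 active = corrected activity change at or below -50% at 5 µM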
HIF-2a inh: HIF-2a reporter inhibitors, primary screen, luminescence, 786-0 RCC cells | 786-0 RCC cells HIF-2a reporter, luciferase luminescence, overnight | inhibition, % at 18.8 µM | hit rate 0.72% among 360,000 | AID 624352, 2012;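 active = inhibition of the luminescence signal of 40% or more relative to plate controls, in a single-dose primary screen at 18.75 µM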
PPC-1+TRAIL kill: compounds killing PPC-1 cancer cells with TRAIL present, primary screen, TRAIL potentiator project, ATPLite luminescence, uHTS; PPC-1 cells + TRAIL, ATPLite viability luminescence; cell killing (% activity), % at 4 µM or 5 µM; hit rate 0.41% among 220,000; AID 1443, 2008;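 active = cell killing above 50% in the first pass at 4 µM, then a duplicate retest at 5 µM averaging 50% or more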
hiPSC survival: enhancers of single-cell hiPSC survival, primary screen, ATPlite luminescence. hit rate 0.044% among 360,000. 100% = ROCK inhibitor wells, 0% = DMSO. survival enhancement, % at 20 µM; in the data active = survival enhancement above about 18%;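 also: cells exposed to compounds for 16 hours before the ATP read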
CF NFkB block: inhibitors of PAF-induced NF-kB signaling, primary screen, cell-based, GFP fluorescence, uHTS. KKLEB NF-kB-GFP reporter, GFP fluorescence overnight. inhibition, % at 5 µM. hit rate 0.86% among 360,000. AID 588850, 2011;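 active = at least 50% inhibition at 5 µM, scaled per plate between neutral and stimulator controls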;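 also: PAF is a Pseudomonas aeruginosa culture filtrate used as stimulus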
A number is an active result; i = inactive; nt = no result shown. Compounds with a hit are over-represented: about 2.2% of the library has one in this group of screens.

SMILES	TRAIL sens C8	KKLEB tox	HIF-2a inh	PPC-1+TRAIL kill	hiPSC survival	CF NFkB block
CC(/C=N/NC(=O)c1n[nH]c2c1CCC2)=C\c1ccccc1	47.1	i	i	i	i	i
O=c1oc2ccccc2cc1-c1nc2c(s1)CCCC2	63	i	i	i	i	i
COc1cccc(/C=N/NC(=S)Nc2cccnc2)c1	i	i	i	i	i	i
CCN=c1scc(-c2ccccc2)n1/N=C/c1ccccn1	89	i	i	i	i	i
CN(C)c1cc(Nc2ccc(O)cc2)c([N+](=O)[O-])c2nonc12	i	i	i	i	i	i
COC(=O)Cc1ccc(NC(=S)N2CCCC(CO)C2)cc1 (centres undefined)	75	i	i	63	i	i
O=C(Nc1ccc(F)c(F)c1)c1ccc2c(c1)OCO2	i	i	i	i	i	i
Cc1noc(C)c1COC(=O)Cc1ccc(Br)cc1	i	i	i	i	i	i
c1ccc2nc(-c3ccncc3)ccc2c1	i	i	i	i	i	i
CCOC(=O)c1ccc(N=Nc2c(C)c(C#N)c(O)[nH]c2=O)cc1	i	i	i	i	i	65
Fc1cccc2sc(Nc3nc4cc5c(cc4s3)OCCO5)nc12	52.9	i	i	i	i	i
COc1cc(C(=O)NNC(=O)c2nn(C)c(=O)c3ccccc23)cc(OC)c1OC	i	i	i	nt	i	i
COc1ccc(NC(=O)Nc2nnc(CC(=O)NCc3ccccc3)s2)cc1	i	i	i	i	i	i
COc1ccc(-c2cc(C(F)(F)F)nc(S(=O)(=O)CCCC(=O)Nc3cccc(O)c3)n2)cc1OC	i	-79.7	i	i	i	85.8
CC1(C)N=C(N)NC(Nc2ccccc2Cl)=N1	i	i	i	i	i	i
COCCNc1nnc(SCC(=O)NC2CCCCC2)s1	i	i	i	nt	i	i
CC1=CN2C(=N)/C(=C/c3ccco3)C(=O)N=C2S1	58	i	i	i	i	i
O=C(/C=C/Nc1ccccc1F)c1ccc(Br)cc1	68	i	i	i	i	i
O=C(Nc1ccccc1)c1ccc2c(c1)OCCO2	i	i	i	i	i	i
Oc1ccc(-c2cn3ccccc3n2)cc1	63	i	i	i	i	i
O=C1CSC(c2cccnc2)N1Cc1ccc(Cl)c(Cl)c1 (centres undefined)	i	i	i	i	i	i
O=C(N/N=C/c1c[nH]c2ccccc12)c1ccc2c(c1)OCCO2	76	i	i	i	i	i
NS(=O)(=O)c1ccc(CNC(=O)c2cc(=O)c3ccccc3o2)cc1	i	i	i	nt	i	i
CCN(CC)S(=O)(=O)c1ccc(-c2cn3ccccc3n2)cc1	i	i	i	nt	i	i
CC(=O)Nc1ccc(/C=C2\CCc3ccccc3C2=O)cc1	i	-57	i	nt	i	i
SMILES	TRAIL sens C8	KKLEB tox	HIF-2a inh	PPC-1+TRAIL kill	hiPSC survival	CF NFkB block
O=C1C(Cl)=C(NCCCO)C(=O)c2ccccc21	i	i	72	i	i	i
Cc1cc(/C=N/n2c(COc3ccccc3)nc3ccccc3c2=O)c(O)c([N+](=O)[O-])c1	51	i	i	i	i	i
O=C(c1cccs1)c1ccc(-c2cccs2)s1	51	i	i	i	i	i
Cc1ccc(-c2nc3sc(C(N)=O)c(N)c3c3c2CCCC3)cc1	i	i	i	55	i	i
Cc1ccc2nc(NC(=O)CCCc3nc4ccccc4s3)sc2c1	i	i	i	i	i	i
CCOc1ccc(-c2csc(NC(=O)CSC3=NC(=O)CN3C(C)=O)n2)c2ccccc12	i	i	i	i	i	i
O=C(Nc1ccc2c(c1)OCCO2)NC1CCCCC1	55	i	i	i	i	i
NC(=O)c1nsc(C(=O)N(c2ccccc2F)C(C(=O)NCc2ccccc2)c2ccc(O)cc2)c1N (centres undefined)	i	-54	i	nt	i	90
COc1ccc(N2CCN(C(=O)CNC(=O)c3nn(-c4ccc(OC)cc4)c(=O)c4ccccc34)CC2)cc1	i	i	i	nt	i	i
COc1cc(OC)cc(-c2cc3cc4c(cc3cn2)OCO4)c1	72	i	i	nt	i	i
COc1cc(C(CC(=O)O)n2cnnn2)ccc1OC(C)C (centres undefined)	i	i	i	i	i	i
N#C/C(=C\Nc1ccc2c(c1)OCCO2)c1nc(-c2ccccc2)cs1	i	-76.2	i	i	i	77.3
CCOc1ccc(NC(=O)CSc2nnnn2C2CC2)cc1S(=O)(=O)N1CCCC1	i	i	i	nt	i	i
Nc1ccc2oc(-c3cccc4ccccc34)nc2c1	i	i	87.4	i	i	i
COc1ccc(-c2csc(/C(C#N)=C/Nc3cc4oc5ccccc5c4cc3OC)n2)cc1	i	i	i	i	i	i
Cc1ccc(C(=O)Nc2cccc(C(F)(F)F)c2)cc1NC(=O)c1c[nH]c2cc(C(F)(F)F)ccc2c1=O	i	i	i	nt	i	i
CN(C)S(=O)(=O)c1ccc(-c2cn3ccccc3n2)cc1	60	i	i	i	i	i
Fc1ccc(-c2nnc(-c3ccc(Cl)cc3Cl)o2)cc1	86	-55	i	nt	i	i
CCCCNC1C(CC)C(CCC)C(C#N)(C#N)C1(C#N)C#N (centres undefined)	i	i	i	i	i	81
O=C(COc1ccc([N+](=O)[O-])cc1)NNC(=O)Nc1ccccc1F	i	i	i	nt	i	i
COc1ccc(OCC(=O)C2CC2)c(C#N)c1	i	i	i	i	i	i
Cc1cccn2c(=O)c3cc(S(=O)(=O)c4ccccc4)c(=N)n(Cc4ccco4)c3nc12	i	i	i	nt	i	i
CCc1ccc(OC(=O)Nc2ccccc2)cc1	i	i	i	nt	i	i
Cc1ccc2nc(/C(C#N)=C\c3ccc([N+](=O)[O-])o3)[nH]c2c1	80.7	-67.9	i	i	i	i
O=C(COC(=O)C1CC1)Nc1ccc(Cl)cc1Cl	i	i	i	nt	i	i
COC1=CC(=O)c2nc(Cl)ccc2C1=O	94.6	-91.2	89.9	nt	i	83.2
CCCc1cc(=O)n2nc(N3CCC(C(=O)NCc4ccco4)CC3)sc2n1	i	i	i	nt	i	i
